From PubChem BioAssay (Tox21)
Results filed as inconclusive are left out. The source made the active and inactive calls. Unless noted, calls follow the shape of the dose curve; as a rule, active = well fitted curve in the direction sought with a large enough effect in the repeat runs; inconclusive = weak or mixed curves; inactive = no such curve, though single readings can be large; an effect the other way counts as inactive or inconclusive.

Legend:
[1] = qHTS assay for small molecule agonists of the p53 signaling pathway - cell viability (AID 651633; calls by dose curve;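 also: p53RE-bla HCT reporter cells with a stable beta-lactamase p53 reporter; nearly all actives have a fitted effect of over 30% in size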); conditions: p53RE-bla HCT-116 viability, ATP luminescence, 16 h; series mostly up to 83.3 µM
Method in brief: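 p53RE-bla cells were treated with compound for 16 hours at 37 C. Cytotoxicity was then measured as CellTiter-Glo luminescence after 30 min at room temperature.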

[2] = qHTS assay for small molecules that induce genotoxicity in human embryonic kidney cells expressing luciferase-tagged ATAD5 - cell viability (AID 651634; calls by dose curve; also: nearly all actives have a fitted effect of over 25% in size); conditions: HEK293T ATAD5-luc cells viability, CellTiter-Fluor, 15.5 h; series mostly up to 83.3 µM
Method in brief: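 After 15.5 hr incubation with compound at 37C, 5% CO2, HEK293T ATAD5-luciferase cells received CellTiter-Fluor reagent; fluorescence intensity was quantified following 30 min at 37C.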

[3] = qHTS assay to test for compound auto fluorescence at 590 nm (red) in HepG2 cells (AID 720674); conditions: HepG2 autofluorescence, red 540/590 nm, 1 h; series mostly up to 91.3 µM
Method in brief: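 Fluorescence at 590 nm emission following 540 nm excitation was recorded from HepG2 wells one hour after compound transfer, with DMSO-only wells as vehicle and Rose Bengal sodium equivalency as the scale.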

[4] = qHTS assay to test for compound auto fluorescence at 535 nm (green) in HepG2 cells (AID 720675); conditions: green autofluorescence 485/535 nm, 1 h; series mostly up to 91.3 µM
[5] = qHTS assay to test for compound auto fluorescence at 460 nm (blue) in HEK293 cells (AID 720678); conditions: blue autofluorescence 405/460 nm; series mostly up to 91.3 µM
Method in brief: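 Auto fluorescence in the blue band was quantified as triamterene equivalency. HEK293 cells were seeded at 2,000/well, dosed after a 4-5 hr attachment, and kept overnight at 37C before the 405/460 nm reading.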

[6] = qHTS assay to test for compound auto fluorescence at 590 nm (red) in HEK293 cells (AID 720679); conditions: red autofluorescence 540/590 nm; series mostly up to 91.3 µM
Method in brief: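 Autofluorescence equivalency to Rose Bengal sodium, 540/590nm, in HEK293 cells exposed overnight to 23 nL compound per well.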

[7] = qHTS assay for small molecule disruptors of the mitochondrial membrane potential - cell viability (AID 720634; calls by dose curve;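 also: human HepG2 liver cancer cells; nearly all actives have a fitted effect of over 20% in size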); conditions: HepG2 viability, ATP luminescence (CellTiter-Glo), 1 h; series mostly up to 83.2 µM
Method in brief: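 ATP-based luminescent viability readout (CellTiter-Glo, 30 min, room temperature) in HepG2 cells multiplexed with the m-MPI membrane potential dye; compound exposure lasted 1 hr at 37 C.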

[8] = qHTS assay for small molecule disruptors of the mitochondrial membrane potential (AID 720635); conditions: HepG2 mitochondrial membrane potential, Mito-MPS dye ratio; series mostly up to 83.2 µM; also: potency is read from the fitted curve at half-maximal effect
Method in brief: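 HepG2 cells exposed to compound 1 hr at 37C, then Mito-MPS dye 30 min. Ratio read of aggregate (540/590 nm) versus monomer (490/535 nm) fluorescence.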

[9] = qHTS assay for small molecules that induce genotoxicity in human embryonic kidney cells expressing luciferase-tagged ATAD5 (AID 651632); conditions: HEK293T ATAD5-luciferase induction, 16 h; series mostly up to 83.3 µM; also: nearly all actives have a fitted effect of over 15% in size
Method in brief: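 Quantitative HTS in HEK293T expressing luciferase-tagged ATAD5, whose levels rise upon DNA damage. Exposure ran 16 hr at 37C and 5% CO2, with luminescence read 30 min after Amplite addition at room temperature.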
% is scaled to controls: 0 for no effect and ±100 for the full control effect.

CCCCN1C=CN(C)C1
inactive: Potency [1] | Potency [2] | fluorescence, relative to Rose Bengal [3] -0.0028% [at 18.6 µM] | fluorescence, % of fluorescein control [4] -0.0563% [at 18.6 µM] | fluorescence, % of triamterene [5] 0.173% [at 18.6 µM] | fluorescence, % of fluorescent control [6] -0.0345% [at 18.6 µM]

CCCCOC(=O)CCC(C)=O
inactive: Potency [1] | Potency [2] | outcome [7] | Potency [8] | outcome [3] | outcome [4] | outcome [5] | outcome [6]

CC(C)c1ccc2ncccc2c1
inactive: Potency [9] | Potency [2] | outcome [7] | outcome [3] | outcome [4] | outcome [5] | outcome [6]

COc1ccccc1OCC1CNC(=O)O1 (stereo not given)
inactive: Potency [1] | Potency [2] | outcome [7] | Potency [8] | outcome [3] | outcome [4] | outcome [5] | outcome [6]

CC1=NN(c2cccc(S(=O)(=O)O)c2)C(=O)C1
inactive: Potency [9] | Potency [2] | outcome [3] | outcome [4] | outcome [5] | outcome [6]

[Ca+2]
inactive: Potency [9] | Potency [2] | outcome [3] | outcome [5] | outcome [6]

CCCCCCCCCC[N+](C)(C)[O-]
inactive: Potency [1] | Potency [2] | outcome [7] | outcome [3] | outcome [4] | outcome [5] | outcome [6]

CC[N+](C)(CC)CCOC(=O)C1c2ccccc2Oc2ccccc21
inactive: Potency [1] | Potency [2] | outcome [7] | Potency [8] | outcome [3] | outcome [5] | outcome [6]

O=S(=O)(O)c1cccc(S(=O)(=O)O)c1
inactive: Potency [9] | Potency [1] | Potency [2] | outcome [3] | outcome [4] | outcome [5] | outcome [6]

O=C1c2ccccc2C(=O)c2cc(O)ccc21
active: Potency [8] 1.94 µM
inactive: Potency [1] | Potency [2] | outcome [3] | outcome [4] | outcome [5] | outcome [6]

Cc1c(N)c(=O)n(-c2ccccc2)n1C
inactive: Potency [1] | Potency [2] | outcome [7] | Potency [8] | fluorescence, relative to Rose Bengal [3] -0.0352% [at 18.6 µM] | fluorescence, % of triamterene [5] 0.0036% [at 18.6 µM] | fluorescence, % of fluorescent control [6] 0.258% [at 18.6 µM]
